Results filed as inconclusive are left out. Activity calls are given as the source filed them.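 Rule for the calls, unless noted: active = GFP signal, as percent of the solvent control, above the screen mean plus 3 SD, about 149; inconclusive = no reading because the compound's own fluorescence upset strain identification; inactive = the rest.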 Peptide text beside a SMILES is read from it. * marks the point of attachment. Boc = CC(C)(C)OC(=O)*
Tests used:
[1] = yeast TOR pathway RPL19A-GFP modulators, primary screen, cell-based, S. cerevisiae, multiplex flow cytometry (AID 1862; in the data active = percent of DMSO control GFP below about 86%;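 note: lower values mimic rapamycin by blocking the RPL19A rise seen in DMSO cells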); settings: S. cerevisiae RPL19A-GFP strain, flow cytometry fluorescence, 3 h; at 10 µM; stronger effect = lower value
[2] = modulators of MEP2-GFP levels in yeast, primary screen, S. cerevisiae, multiplex flow cytometry (AID 1867;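 active = GFP response, as percent of the DMSO control, above the screen-wide mean plus 3 SD, about 139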;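 note: median GFP channel fluorescence of barcode-gated MEP2-GFP cells measured by flow cytometry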); settings: S. cerevisiae MEP2-GFP strain, 3 h, at 10 µM, stronger effect = higher value, 100% means same as DMSO wells
[3] = modulators of CIT2-GFP expression in yeast, primary screen, S. cerevisiae, GFP fusion, multiplex flow cytometry (AID 1870;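 active = percent response above a set limit, the screen-wide mean plus 3 SD, cut at about 130% in these data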;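 note: barcoded CIT2-GFP strain pooled with four other GFP strains with rapamycin as positive control; median GFP fluorescence per well over plate mean of DMSO wells so 100% = DMSO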); settings: 3 h, at 10 µM, stronger effect = higher value
[4] = modulators of LAP4-GFP expression in yeast, primary screen, S. cerevisiae, multiplex flow cytometry (AID 1873); settings: 3 h, at 10 µM, stronger effect = higher value
[5] = modulators of AGP1-GFP expression in yeast TOR pathway, primary screen, cell-based, multiplex flow cytometry, S. cerevisiae (AID 1887;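 active = GFP signal above the screen-wide mean plus 3 SD, that is over about 124.5% of the solvent control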;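 note: AGP1-GFP fusion strain of S. cerevisiae within a five-strain barcoded multiplex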); settings: 3 h, at 10 µM, stronger effect = higher value
[6] = inhibitors of CD8+ T cell-vesicle binding, pilot screen, LFA-1/ICAM-1 modulator project, MLPCN validation set, flow cytometry (AID 2523;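 active = response below a set limit, under 55% cells CD8-positive and vesicle-bound, and CD8 cells' 90th-percentile brightness under 279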;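 for vesicle binding response: mean PE anti-B7-1 fluorescence of CD8+ cells relative to row control; 100% = QL9-loaded vesicles with DMSO vehicle in the same plate row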); settings: 2C mouse CD8+ T cells, at 7 µM, stronger effect = lower value; double positive events: measured here: CD8+/vesicle+ event percentage
[7] = biological target: Integrin beta-1 (Homo sapiens) + Integrin alpha-4 (Homo sapiens) (UniProt P13612+P05556); test: inhibition of HUTS-21 binding to VLA-4, pilot screen, VLA-4 allosteric modulator project, U937 cells, HUTS-21 mAb, flow cytometry, validation set (AID 2674;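 active = inhibition above 50%, about 3 SD of the validation set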;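 note: antibody binding induced by the VLA-4 ligand LDV present at three times its Kd; 0% = LDV ligand with antibody and no compound and 100% = antibody without LDV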); settings: HUTS-21 LIBS mAb binding, at 6.7 µM, stronger effect = higher value, binding induced by LDV ligand
Sequence of Integrin beta-1 (Homo sapiens) + Integrin alpha-4 (Homo sapiens) (P05556 whole entry, looked up): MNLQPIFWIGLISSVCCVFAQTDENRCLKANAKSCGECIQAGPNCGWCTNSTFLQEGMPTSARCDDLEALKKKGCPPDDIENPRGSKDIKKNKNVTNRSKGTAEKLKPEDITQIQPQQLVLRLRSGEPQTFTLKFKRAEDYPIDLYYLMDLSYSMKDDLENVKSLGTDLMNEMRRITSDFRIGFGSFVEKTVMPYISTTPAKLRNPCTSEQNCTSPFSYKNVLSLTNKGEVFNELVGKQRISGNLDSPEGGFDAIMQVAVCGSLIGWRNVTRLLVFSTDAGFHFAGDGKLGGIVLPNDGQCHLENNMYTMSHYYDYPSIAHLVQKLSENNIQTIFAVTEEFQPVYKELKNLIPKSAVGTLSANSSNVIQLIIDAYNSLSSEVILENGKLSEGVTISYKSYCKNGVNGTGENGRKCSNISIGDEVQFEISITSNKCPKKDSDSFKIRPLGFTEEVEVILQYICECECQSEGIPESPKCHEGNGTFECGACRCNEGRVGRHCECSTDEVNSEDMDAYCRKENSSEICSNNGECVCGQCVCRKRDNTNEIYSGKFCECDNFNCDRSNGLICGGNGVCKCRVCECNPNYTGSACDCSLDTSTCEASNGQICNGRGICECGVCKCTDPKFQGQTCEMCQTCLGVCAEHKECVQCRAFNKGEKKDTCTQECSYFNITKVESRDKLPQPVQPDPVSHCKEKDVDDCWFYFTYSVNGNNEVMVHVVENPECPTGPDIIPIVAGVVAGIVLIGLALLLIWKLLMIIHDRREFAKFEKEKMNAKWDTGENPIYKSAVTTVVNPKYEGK
Sequence of Integrin beta-1 (Homo sapiens) + Integrin alpha-4 (Homo sapiens) (P13612 whole entry, looked up): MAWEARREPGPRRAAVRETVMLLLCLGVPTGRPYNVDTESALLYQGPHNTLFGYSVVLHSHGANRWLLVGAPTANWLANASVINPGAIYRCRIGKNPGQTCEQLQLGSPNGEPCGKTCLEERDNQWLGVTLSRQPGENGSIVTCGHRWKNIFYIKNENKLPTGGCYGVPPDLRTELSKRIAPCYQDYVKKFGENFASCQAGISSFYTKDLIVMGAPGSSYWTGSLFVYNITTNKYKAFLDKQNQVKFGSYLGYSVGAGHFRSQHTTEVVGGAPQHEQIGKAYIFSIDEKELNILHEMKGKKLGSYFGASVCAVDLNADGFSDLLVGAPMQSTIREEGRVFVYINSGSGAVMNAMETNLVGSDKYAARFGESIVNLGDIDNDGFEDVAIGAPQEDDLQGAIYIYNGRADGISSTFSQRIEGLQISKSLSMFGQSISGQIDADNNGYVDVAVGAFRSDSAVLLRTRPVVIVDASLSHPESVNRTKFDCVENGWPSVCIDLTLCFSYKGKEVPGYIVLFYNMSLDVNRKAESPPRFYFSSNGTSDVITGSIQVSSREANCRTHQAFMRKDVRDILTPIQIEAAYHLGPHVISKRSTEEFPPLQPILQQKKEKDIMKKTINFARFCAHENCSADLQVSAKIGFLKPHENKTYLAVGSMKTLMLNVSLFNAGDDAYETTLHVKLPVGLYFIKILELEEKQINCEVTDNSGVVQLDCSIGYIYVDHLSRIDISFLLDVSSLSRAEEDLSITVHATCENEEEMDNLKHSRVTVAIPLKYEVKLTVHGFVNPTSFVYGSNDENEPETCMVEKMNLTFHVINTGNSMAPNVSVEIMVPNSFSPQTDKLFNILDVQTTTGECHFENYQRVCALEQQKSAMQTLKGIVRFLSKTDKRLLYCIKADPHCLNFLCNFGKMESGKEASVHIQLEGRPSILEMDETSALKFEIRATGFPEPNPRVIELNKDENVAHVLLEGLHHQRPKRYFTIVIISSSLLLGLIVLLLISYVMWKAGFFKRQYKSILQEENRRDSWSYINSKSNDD

[8] = superoxide lowering in aged yeast cells, pilot screen, validation compound set (AID 2706;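 active = superoxide response below 65% of plate, a cut near 3 SD across the whole screen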;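 note: yeast exposed to compound for one week at 30 degrees C before staining; 100% = mean of all compound wells on the same plate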); settings: S. cerevisiae aging, superoxide DHE fluorescence; at 10 µM, stronger effect = lower value
[9] = biological target: Beta-adrenergic receptor kinase 1 (Homo sapiens) (UniProt P25098); test: GRK2 binders displacing RNA aptamer, biochemical, validation, human GRK2, bead flow cytometry (AID 488806;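 active = aptamer binding inhibition above 30%, about 3 SD of noise from non-fluorescent compounds; inactive = inhibition at or below 30%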); settings: bead-bound GRK2, FAM-aptamer displacement, at 10 µM, stronger effect = higher value
Sequence of Beta-adrenergic receptor kinase 1 (Homo sapiens) (P25098 whole entry, looked up): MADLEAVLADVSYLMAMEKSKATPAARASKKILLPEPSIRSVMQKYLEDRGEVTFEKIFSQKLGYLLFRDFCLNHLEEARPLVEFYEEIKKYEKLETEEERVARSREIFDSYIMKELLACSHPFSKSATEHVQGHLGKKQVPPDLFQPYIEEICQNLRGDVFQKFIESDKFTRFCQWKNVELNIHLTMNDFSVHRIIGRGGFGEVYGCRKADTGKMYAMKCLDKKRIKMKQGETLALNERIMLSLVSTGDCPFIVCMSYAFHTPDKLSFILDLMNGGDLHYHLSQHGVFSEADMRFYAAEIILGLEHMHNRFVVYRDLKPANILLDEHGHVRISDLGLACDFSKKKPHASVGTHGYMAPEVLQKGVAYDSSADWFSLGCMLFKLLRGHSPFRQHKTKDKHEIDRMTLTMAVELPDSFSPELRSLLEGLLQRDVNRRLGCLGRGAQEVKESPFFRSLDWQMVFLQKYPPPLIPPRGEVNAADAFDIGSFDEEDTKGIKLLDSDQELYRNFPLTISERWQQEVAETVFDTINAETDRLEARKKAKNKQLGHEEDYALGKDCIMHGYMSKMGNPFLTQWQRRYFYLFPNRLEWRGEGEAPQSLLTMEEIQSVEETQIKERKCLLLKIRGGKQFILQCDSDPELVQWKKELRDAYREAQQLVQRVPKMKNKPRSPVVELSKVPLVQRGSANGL

[10] = biological target: AP-2 complex subunit beta (Homo sapiens) (UniProt P63010); test: inhibitors of arrestin peptide binding to AP2, pilot screen, biochemical, validation set, GST-AP2 beads, flow cytometry (AID 504541;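 active = inhibition above 54%, about 3 SD of non-fluorescent compounds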;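 note: AP2 carries R879A mutation and is captured from E. coli lysate; bead-bound FITC arrestin peptide fluorescence measuring arrestin peptide binding to AP2; 0% = DMSO wells and 100% = excess unlabeled arrestin peptide control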); settings: FITC arrestin peptide, at 10 µM, stronger effect = higher value, AP2 beta2 appendage fragment, R879A mutant
Sequence of AP-2 complex subunit beta (Homo sapiens) (P63010 whole entry, looked up, the tested form may be a part, one chain of several): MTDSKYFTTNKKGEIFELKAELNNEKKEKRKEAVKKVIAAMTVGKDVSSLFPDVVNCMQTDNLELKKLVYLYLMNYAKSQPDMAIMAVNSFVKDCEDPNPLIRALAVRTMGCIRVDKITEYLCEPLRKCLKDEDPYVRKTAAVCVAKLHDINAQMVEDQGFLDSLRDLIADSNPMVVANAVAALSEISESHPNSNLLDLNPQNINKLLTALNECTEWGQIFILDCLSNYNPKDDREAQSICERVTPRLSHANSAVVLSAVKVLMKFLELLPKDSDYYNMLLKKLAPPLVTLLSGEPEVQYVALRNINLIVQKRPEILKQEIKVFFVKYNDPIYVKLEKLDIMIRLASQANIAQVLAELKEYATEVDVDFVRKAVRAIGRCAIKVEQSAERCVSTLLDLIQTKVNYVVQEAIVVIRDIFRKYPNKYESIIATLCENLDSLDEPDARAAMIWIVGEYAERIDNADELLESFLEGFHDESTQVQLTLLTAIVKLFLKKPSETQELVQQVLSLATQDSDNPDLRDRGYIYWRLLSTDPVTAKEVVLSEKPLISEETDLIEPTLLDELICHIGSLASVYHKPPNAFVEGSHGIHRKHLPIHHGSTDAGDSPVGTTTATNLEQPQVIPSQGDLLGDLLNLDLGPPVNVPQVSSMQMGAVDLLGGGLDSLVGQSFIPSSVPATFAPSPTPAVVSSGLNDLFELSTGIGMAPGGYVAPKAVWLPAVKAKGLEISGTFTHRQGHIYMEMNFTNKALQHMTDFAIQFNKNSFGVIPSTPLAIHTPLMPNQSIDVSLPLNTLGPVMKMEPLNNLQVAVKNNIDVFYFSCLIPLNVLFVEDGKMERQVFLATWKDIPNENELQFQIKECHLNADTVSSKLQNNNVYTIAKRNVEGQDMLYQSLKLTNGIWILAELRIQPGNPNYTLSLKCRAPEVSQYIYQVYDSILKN

[11] = yeast V-ATPase proton transport modulators, S. cerevisiae, pHLuorin, HTS validation (AID 504600; in the data active = response above about 15%;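 note: plate controls were DMSO for no effect and reference compound for full effect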); settings: S. cerevisiae pHLuorin cytosolic pH, at 10 µM, stronger effect = higher value
[12] = system: anti-desmoglein-3 scFv antibody binding to human DSG3; test: inhibitors of anti-DSG3 scFv binding to DSG3, pilot screen, biochemical, validation compound set, bead-based, flow cytometry (AID 588368;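 active = binding below the plate cutoff, the plate median minus 3 SD, with a reading above zero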;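 note: signal is the median channel fluorescence of bead-bound GFP antibody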); settings: Protein G beads, DSG3-Fc, scFv-GFP binding, at 10 µM, stronger effect = lower value
[13] = inhibitors of fungal efflux pumps CDR1, CDR2, MDR1, pilot screen, validation compound set, multiplex, phenotypic (AID 588506;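 active = efflux inhibition above 0.42, the validation set average plus 4 SD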;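 note: Nile Red retained in cells so higher fluorescence means more efflux inhibition; 0 = negative control wells and 1 = enniatin B 25 µM full block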); settings: S. cerevisiae pump-expressing triplex, Nile Red efflux flow cytometry; at 10 µM; stronger effect = higher value; the pumps come from Candida albicans
[14] = biological target: ATP-binding cassette sub-family B member 6 (Homo sapiens) (UniProt Q9NP58); test: ABCB6 transporter inhibitors, pilot screen, K562-ABCB6 cells, flow cytometry, validation set (AID 588550;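 active = inhibition above the screen-wide mean plus 3 SD, about 51%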;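 note: 0% = DMSO wells and 100% = benzethonium chloride 70 µM positive control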); settings: K562-ABCB6 porphyrin accumulation, 1 h, at 10 µM, stronger effect = higher value
Sequence of ATP-binding cassette sub-family B member 6 (Homo sapiens) (Q9NP58 whole entry, looked up): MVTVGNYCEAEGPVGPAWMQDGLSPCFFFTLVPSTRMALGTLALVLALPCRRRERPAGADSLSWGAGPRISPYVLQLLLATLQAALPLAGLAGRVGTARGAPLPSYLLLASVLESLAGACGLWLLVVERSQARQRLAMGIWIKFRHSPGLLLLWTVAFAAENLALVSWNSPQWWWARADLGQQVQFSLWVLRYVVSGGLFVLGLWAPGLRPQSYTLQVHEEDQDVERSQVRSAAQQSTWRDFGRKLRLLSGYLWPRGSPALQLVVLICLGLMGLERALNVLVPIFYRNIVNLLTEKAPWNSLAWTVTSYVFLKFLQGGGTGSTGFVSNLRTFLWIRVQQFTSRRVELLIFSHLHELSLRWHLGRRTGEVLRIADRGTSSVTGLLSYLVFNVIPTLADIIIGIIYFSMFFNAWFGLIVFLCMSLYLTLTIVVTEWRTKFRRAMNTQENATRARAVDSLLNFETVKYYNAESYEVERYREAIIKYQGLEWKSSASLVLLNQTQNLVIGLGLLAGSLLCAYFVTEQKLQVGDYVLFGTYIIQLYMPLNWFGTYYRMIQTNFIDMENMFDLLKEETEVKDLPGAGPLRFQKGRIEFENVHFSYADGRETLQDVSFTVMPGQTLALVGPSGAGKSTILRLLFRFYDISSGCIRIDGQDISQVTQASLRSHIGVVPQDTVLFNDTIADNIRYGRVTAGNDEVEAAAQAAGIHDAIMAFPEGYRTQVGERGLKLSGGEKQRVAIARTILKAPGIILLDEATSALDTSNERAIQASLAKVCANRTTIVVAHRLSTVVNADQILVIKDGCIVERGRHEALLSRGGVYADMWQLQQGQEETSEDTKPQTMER

[15] = promoters of myeloid differentiation in arrested cells, primary screen, cell-based, GFP/MAC1 double positive, flow cytometry, validation set (AID 588685;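 active = differentiation response of at least 50%, scaled between solvent and reference control, from cells with both markers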;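 note: compound exposure lasts four days before antibody staining and flow analysis; 0% = DMSO wells and 100% = 5 µM fulvestrant positive control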); settings: ER-HoxA9 marrow cells, stronger effect = higher value, normalized: vehicle 0, fulvestrant 100

Row | SMILES | percent of DMSO control GFP [1] | GFP response vs DMSO [2] | percent response of DMSO control [3] | GFP response vs DMSO [4] | GFP response, % of DMSO [5] | double positive events [6] | vesicle binding response [6] | inhibition [7] | superoxide response (% of plate) [8] | aptamer binding inhibition [9] | inhibition [10] | response [11] | binding (% of control) [12] | efflux inhibition (fraction of control) [13] | inhibition [14] | differentiation response [15]
1 | CCOC(=O)c1cnc2ccccc2c1NCCO | 108% (inactive) | 99.9% (inactive) | 109% (inactive) | 102% (inactive) | 103% (inactive) | 61.1% | 186% (inactive) | 1.62% (inactive) | 98.1% (inactive) | 0% (inactive) | -2.19% (inactive) | 5.12% (inactive) | 99.8% (inactive) | -0.12 (inactive) | 7% (inactive) | -18% (inactive)
2 | CC(C)[N+](C)(CCOC(=O)C1c2ccccc2Oc2ccccc21)C(C)C | 99.6% (inactive) | 101% (inactive) | 109% (inactive) | 85.3% (inactive) | 101% (inactive) | 56% | 192% (inactive) | 1.62% (inactive) | 81.9% (inactive) | 0% (inactive) | -3.24% (inactive) | 9.45% (inactive) | 97.3% (inactive) | -0.09 (inactive) | 7% (inactive) | 1.41% (inactive)
3 | CC(C)CC(NC(=O)C1CCCN1C(=O)OC(C)(C)C)C(=O)NCC(N)=O (stereo not drawn) (Boc-Pro-Leu-Gly-NH2; configuration not given here) | 97.3% (inactive) | 98.9% (inactive) | 92% (inactive) | 94.3% (inactive) | 91.8% (inactive) | 62.8% | 171% (inactive) | -3.97% (inactive) | 89.5% (inactive) | 4% (inactive) | -1.69% (inactive) | -1.76% (inactive) | 102% (inactive) | 0.18 (inactive) | 8% (inactive) | 19.2% (inactive)
4 | CCOc1ccc(C(=O)/C=C/c2cc(OC)c(OC)c(OC)c2)cc1 | 97.1% (inactive) | 105% (inactive) | 92% (inactive) | 105% (inactive) | 89.4% (inactive) | 54.7% | 209% (inactive) | -0.24% (inactive) | 91.6% (inactive) | -3% (inactive) | 4.7% (inactive) | 1.41% (inactive) | 104% (inactive) | 0.25 (inactive) | 4% (inactive) | 40.2% (inactive)
5 | CC(C)Cc1cc(C(=O)N2CCC(N3CCC(C(=O)N4CCCC4)CC3)CC2)n[nH]1 | 100% (inactive) | 89.7% (inactive) | 109% (inactive) | 96.4% (inactive) | 102% (inactive) | 47.5% | 191% (inactive) | -2.11% (inactive) | 102% (inactive) | -3% (inactive) | 3.03% (inactive) | 1.07% (inactive) | 107% (inactive) | -0.16 (inactive) | 3% (inactive) | -27.6% (inactive)
6 | COc1cccc(CN2CCN(C(=O)c3ccc(-c4ccccc4)cc3)CC2)c1 | 99.1% (inactive) | 103% (inactive) | 103% (inactive) | 113% (inactive) | 98.8% (inactive) | 52.5% | 189% (inactive) | -6.77% (inactive) | 87.9% (inactive) | 2% (inactive) | -7.96% (inactive) | 5.01% (inactive) | 99.5% (inactive) | 0.22 (inactive) | 7% (inactive) | 4.64% (inactive)
7 | CCOC(=O)c1oc2cc(OCC(N)=O)ccc2c(=O)c1-c1ccc(OC)c(OC)c1 | 109% (inactive) | 97.9% (inactive) | 107% (inactive) | 94.3% (inactive) | 101% (inactive) | 62.1% | 207% (inactive) | 24.9% (inactive) | 90.1% (inactive) | 1% (inactive) | 2.96% (inactive) | -0.67% (inactive) | 100% (inactive) | -0.01 (inactive) | 8% (inactive) | -18% (inactive)
8 | Cn1c(=O)oc2cc(S(=O)(=O)N3CCc4ccccc4C3)ccc21 | 101% (inactive) | 98.9% (inactive) | 102% (inactive) | 89.3% (inactive) | 97.8% (inactive) | 58.4% | 165% (inactive) | 15.6% (inactive) | 95.2% (inactive) | 2% (inactive) | 7.43% (inactive) | 2.89% (inactive) | 98.3% (inactive) | -0.05 (inactive) | 10% (inactive) | 9.49% (inactive)
9 | COC1(C)CC2C(CC1OC(=O)c1cc([N+](=O)[O-])cc([N+](=O)[O-])c1)C2(C)C (centres undefined) | 104% (inactive) | 99.9% (inactive) | 106% (inactive) | 178% (active) | 74.2% (inactive) | 52.4% | 222% (inactive) | -3.97% (inactive) | 114% (inactive) | 5% (inactive) | -6.29% (inactive) | 3.54% (inactive) | 99.3% (inactive) | -0.35 (inactive) | 9% (inactive) | -18% (inactive)
10 | NCCOc1ccccc1OCCN | 102% (inactive) | 93.8% (inactive) | 102% (inactive) | 90.3% (inactive) | 99.9% (inactive) | 59.5% | 208% (inactive) | -6.77% (inactive) | 91.8% (inactive) | -6% (inactive) | -11.9% (inactive) | -1.26% (inactive) | 109% (inactive) | -0.2 (inactive) | 11% (inactive) | -26% (inactive)
11 | CC(C)Oc1ccc(C(CC(=O)O)c2ccc(F)cc2)cc1 (centres undefined) | 102% (inactive) | 108% (inactive) | 92% (inactive) | 113% (inactive) | 90.4% (inactive) | 62.7% | 164% (inactive) | 9.09% (inactive) | 105% (inactive) | 5% (inactive) | -6.35% (inactive) | 3.61% (inactive) | 96.7% (inactive) | 0.18 (inactive) | 5% (inactive) | -18% (inactive)
12 | CC1(C)S[C@@H]2[C@H](NC(=O)C(C(=O)O)c3ccccc3)C(=O)N2[C@H]1C(=O)O (some centres undefined) | 96.3% (inactive) | 94.8% (inactive) | 105% (inactive) | 88.3% (inactive) | 98.5% (inactive) | 53.1% | 212% (inactive) | 2.56% (inactive) | 108% (inactive) | 4% (inactive) | 1.78% (inactive) | -1.48% (inactive) | 97.2% (inactive) | -0.12 (inactive) | 9% (inactive) | 1.41% (inactive)
13 | COc1ccc(OC)c(-n2c(Cn3c(-c4ccccn4)nc4ccccc43)n[nH]c2=S)c1 | 98.5% (inactive) | 101% (inactive) | 93% (inactive) | 90.3% (inactive) | 91.8% (inactive) | 62.6% | 144% (inactive) | 7.22% (inactive) | 97.4% (inactive) | 1% (inactive) | 6.75% (inactive) | -0.2% (inactive) | 105% (inactive) | 0.44 (active) | -8% (inactive) | -9.89% (inactive)
14 | Cc1ncc([N+](=O)[O-])n1CCO | 99.6% (inactive) | 93.8% (inactive) | 105% (inactive) | 97.4% (inactive) | 94.6% (inactive) | 59.8% | 172% (inactive) | 10% (inactive) | 98.8% (inactive) | 1% (inactive) | -1.26% (inactive) | 3.07% (inactive) | 93.1% (inactive) | 0.18 (inactive) | 5% (inactive) | -9.89% (inactive)
15 | Cn1c2ccccc2c2cc(/C=C(\NC(=O)c3ccccc3)C(=O)O)ccc21 | 95.6% (inactive) | 90.8% (inactive) | 106% (inactive) | 92.3% (inactive) | 95.7% (inactive) | 58% | 107% (inactive) | -9.57% (inactive) | 111% (inactive) | 3% (inactive) | -8.15% (inactive) | 1.01% (inactive) | 96.5% (inactive) | -0.43 (inactive) | 10% (inactive) | -14.7% (inactive)
16 | COc1ccc2c(c1)C(=O)CC(c1ccccc1F)O2 (centres undefined) | 95.8% (inactive) | 103% (inactive) | 93.9% (inactive) | 92.3% (inactive) | 87% (inactive) | 62% | 135% (inactive) | 10% (inactive) | 97% (inactive) | 0% (inactive) | 21.8% (inactive) | -0.49% (inactive) | 94.1% (inactive) | 0.44 (active) | -46% (inactive) | -11.5% (inactive)
17 | C[C@H](CS)C(=O)N1CCC[C@H]1C(=O)O | 106% (inactive) | 98.9% (inactive) | 109% (inactive) | 96.4% (inactive) | 102% (inactive) | 58.6% | 186% (inactive) | -2.11% (inactive) | 97.4% (inactive) | 0% (inactive) | -2.44% (inactive) | -1.86% (inactive) | 96.7% (inactive) | -0.16 (inactive) | 8% (inactive) | -29.3% (inactive)
18 | COc1ccc(-c2cc3cc(OC)c(OC)cc3c(C)n2)cc1 | 103% (inactive) | 105% (inactive) | 102% (inactive) | 90.3% (inactive) | 90.7% (inactive) | 53.2% | 149% (inactive) | 5.36% (inactive) | 96% (inactive) | 6% (inactive) | 1.41% (inactive) | 1.33% (inactive) | 106% (inactive) | -0.09 (inactive) | -2% (inactive) | -8.27% (inactive)
19 | COc1ccccc1C1C(C#N)=C(N)Oc2c1oc(CO)cc2=O (centres undefined) | 102% (inactive) | 96.9% (inactive) | 111% (inactive) | 103% (inactive) | 107% (inactive) | 52% | 174% (inactive) | -11.4% (inactive) | 103% (inactive) | 2% (inactive) | -6.41% (inactive) | 2.3% (inactive) | 95.9% (inactive) | 0.03 (inactive) | 9% (inactive) | -11.5% (inactive)
